Screening data: PubChem BioAssay, National Center for Advancing Translational Sciences (NCATS)
Rows were chosen to be rich in hits. Some 17% of all compounds tested hit in one or more screens of this group.
HepG2 tox: kills HepG2 cells in TGF-b inhibitor counter-screen; 410,000 tested, 0.76% active; HepG2 CAGA-GFP viability, ATP luminescence, 18 h; AID 588856; Potency, µM (top dose mostly 46.1 µM), without a hit: top-dose activity change, negative = cytotoxicity, actives largely listed as cytotoxic
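HepG2 CAGA-GFP cells (1000/well, DMEM with 1% FBS) received compound, then TGF-beta at 500 pg/mL final, and were incubated 18 hours at 37 degrees C. Viability was read by CellTiter-Glo luminescence. Media-only wells were set as complete cell-killing and DMSO as no toxicity.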
TGFb inhibitor: TGF-b pathway inhibition; HepG2 CAGA-GFP TGF-b/SMAD3 reporter, GFP fluorescence, 18 h; TGF-beta stimulated, 500 pg/mL final; Potency, µM (top dose mostly 46.1 µM), inactives show at the highest dose activity, negative = inhibition, most hits filed as inhibitors; 410,000 tested, 1.2% active; AID 588855; note: % is set by controls: 0 for no effect and ±100 for the full control effect; nearly all actives have a fitted effect of over 65% in size
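GFP signal (ex488/em500-530) from TGF-beta-stimulated HEPG2 CAGA-GFP cells, 500 pg/mL final, 18 h at 37 degrees C in DMEM plus 1% FBS, normalized to unstimulated and DMSO-stimulated controls.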
DT40 TDP1 no CPT: qHTS for Inhibitors of human tyrosyl-DNA phosphodiesterase 1 (TDP1): qHTS in cells in absence of CPT | DT40 Tdp1-/- hTDP1 cells, no CPT, ATP luminescence, 48 h | Potency, µM (highest dose often 46.2 µM), inactives show at the top dose activity change, negative = growth inhibition, actives largely listed as inhibitors | 420,000 tested, 15% active; note: % is set by controls: 0 for no effect and ±100 for the full control effect; nearly all actives have a fitted effect of over 55% in size
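Stably hTDP1-transfected Tdp1-null chicken DT40 cells were treated with library compounds minus camptothecin and grown for at least 48 hr at 37 °C, after which cellular ATP was quantified by luminescence.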
TDP1 cell CPT: DT40-hTDP1 cell growth loss with CPT. chicken DT40 Tdp1-/-;hTDP1 cells + 20 nM CPT, ATP luminescence, 48 h. Potency, µM (series often up to 46.2 µM), without a hit: at the top dose activity change, negative = growth inhibition, hits mostly inhibitors. 420,000 tested, 12% active; note: % is set by controls: 0 for no effect and ±100 for the full control effect; nearly all actives have a fitted effect of over 55% in size
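Chicken DT40 Tdp1-/- cells complemented with human TDP1, 400 cells/well, exposed to compounds plus 20 nM camptothecin for at least 48 h at 37 C; viability read as ATP content by CellTiter-Glo luminescence.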
S2 tox: viability counter-screen for ATXN expression inhibitors. S2 cells (HEK-293 line with an ATXN2-luciferase reporter) viability, CellTiter-Fluor protease fluorescence, 24 h. Potency, µM (series often up to 56.7 µM), usual class: cytotoxic. 400,000 tested, 0.49% active. AID 651635; note: nearly all actives have a fitted effect of over 40% in size
ATXN2 expr inh: inhibitors of ATXN2 expression. HEK-293 ATXN2-luciferase reporter, luminescence, 24 h. Potency, µM (doses to about 57 µM), inactives show top-dose activity change, negative = inhibition, most hits filed as inhibitors. 360,000 tested, 0.72% active; note: % is set by controls: 0 for no effect and ±100 for the full control effect; nearly all actives have a fitted effect of over 55% in size
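ATXN2-luciferase reporter cells (luciferase flanked by upstream and downstream ATXN2 gene portions) were treated 24 h at 37 °C with compounds at up to 57 uM. SteadyGlo luminescence gave expression; GF-AFC fluorescence gave viability.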
* hit, by the source's call; i = inactive; ? = inconclusive; . = not tested or not shown; ! = a repeat was not active; [ ] = another dose, or the depositor's remark. Calls come from the whole dose curve; as a rule, active = well fitted curve in the direction sought with a large enough effect; inconclusive = small, poorly fitted or top-dose-only effect, or another doubt; inactive = no such curve, though single readings can be large; an effect the other way counts as inactive or inconclusive. Potency is the fitted concentration of half-maximal effect.

SMILES | HepG2 tox | TGFb inhibitor | DT40 TDP1 no CPT | TDP1 cell CPT | S2 tox | ATXN2 expr inh
Cc1ccc(NC(=O)C2CCN(S(=O)(=O)c3c(C)noc3/C=C/c3ccco3)CC2)nc1 | -30.9% | -30.8% | 18.4µM* | ? | i | -18.0%
Clc1ccc(-c2cc3ccccc3[nH]2)cc1 | -33.1% | -12.0% | 4.4% | 6.6% | ? | 35.6%
CCOC(=O)c1c(S(=O)(=O)NCC(=O)Nc2ccc(C)c(N(C)C)c2)c(C)n(C)c1C | -12.9% | -20.9% | -9.7% | 6.3% | i | 4.8%
Cc1cnc(-n2ncc(C(=O)NCc3cccnc3)c2C)nc1-c1ccc(F)cc1 | . | . | -26.3% | -10.9%[9.04 µM] | ? | .
O=C(Cn1c(=O)n(-c2ccccc2)c(=O)c2ccc(C(=O)NCc3ccc4c(c3)OCO4)cc21)Nc1ccc(Br)cc1F | -11.8% | 1.6% | 14.6µM* | ? | i | 10.7%
CC1CN(C(=O)N2CCC(C(=O)N3CCN(c4ccccc4)CC3)CC2)c2cc(Cl)ccc2O1 (centres undefined) | -19.8% | ? | 13µM* | 13µM* | . | .
Cc1ccc(CSCC(=O)N(C)CC(=O)Nc2c(Cl)cccc2Cl)cc1 | -30.1% | -16.5% | ? | 18.4µM* | i | -16.4%
CC(C)NC(=O)CCCC(=O)NC(C)C | -2.5% | 5.4% | -7.3% | 1.1% | i | 5.6%
COc1ccc(S(=O)(=O)N2CCCCCC2)cc1C(=O)N(C)CC(=O)Nc1c(Cl)cccc1Cl | 25.2% | 0.6% | ? | ? | i | -11.8%
CC(C)C1C(=O)N(Cc2cn(CCC3OCCO3)nn2)CCS(=O)(=O)N1Cc1ccc(-c2ccccc2Cl)cc1 (centres undefined) | 9.3% | ? | 14.6µM* | 16.4µM* | ? | -8.8%
O=C(NC1CCCCC1)c1ccc(-c2ccccc2)cc1 | 12.6% | 13.8% | -21.2% | -22.9% | i | 17.6%
Cc1cccc(C)c1-n1nnnc1C1(C)CCC(=O)N1Cc1cccc(C(F)(F)F)c1 (centres undefined) | . | . | 23.1µM* | 23.1µM* | i | 4.0%
C=CCc1cccc(/C=N/NC(=O)C[n+]2ccccc2)c1O | -15.8% | 8.9% | ? | ? | i | ?
COc1ccc(S(=O)(=O)N2CCCC2CNC(=O)C(=O)Nc2ccc(C)cc2)cc1 (centres undefined) | -8.2% | 0.9% | ? | ? | i | -18.9%
CCCOc1ccc(C(F)(F)F)cc1NS(=O)(=O)c1ccc(Cl)nc1 | -15.2% | ? | ? | 14.6µM* | i | ?
COc1cc(-c2cc(C)c3c(OC)ccc(OC)c3n2)cc2c1OCCN(Cc1cn(C)nc1C)C2 | . | . | -21.9% | 32.7%[9.04 µM] | i | .
C=CCN(c1ccccc1OC)S(=O)(=O)c1ccc(Cl)c(C(=O)NCc2ccco2)c1 | -1.0% | -23.7% | 13µM* | 18.4µM* | ? | .
Cc1cccc(C(=O)Nc2c(C#N)c(C)c(C)n2Cc2ccccc2)c1 | 1.7% | ? | 16.4µM* | ? | i | -6.5%
Cn1c(=O)c(-c2ccccc2)cc2ccccc21 | -49.5% | 0.0% | ? | -1.1% | i | 18.2%
CCOC(=O)c1nn(-c2ccc(OCC)cc2)c2nc(-c3cccc(OC)c3)c(C#N)c(=O)n12 | -18.5% | 11.0% | ? | ? | i | 7.5%
COc1cc(OC)nc(O[C@H](C(=O)O)C(OC)(c2ccccc2)c2ccccc2)n1 | . | . | . | . | i | 8.0%
COc1cccc(-c2cncnc2NCc2cnc(C)cn2)c1 | . | . | 3.66µM* | 4.61µM* | . | .
COc1ccc(S(=O)(=O)N2CCCCCC2)cc1C(=O)N(C)CC(=O)Nc1ccccc1Br | -1.6% | 23.5% | 9.2µM* | ? | i | -5.4%
Nc1nc(NC2CC2)c2ncn([C@@H]3C=C[C@@H](CO)C3)c2n1 | . | . | 15µM* | 11.9µM* | . | .
CCN1CCCC1CNC(=O)c1ccc(CS(=O)(=O)c2ccccc2C)o1 (centres undefined) | 5.3% | 13.0% | -9.5% | -15.5% | i | -12.7%
SMILES | HepG2 tox | TGFb inhibitor | DT40 TDP1 no CPT | TDP1 cell CPT | S2 tox | ATXN2 expr inh
Cc1c(C(=O)N2CCOCC2)[nH]c2c1C(=O)CC(c1ccccc1Cl)C2 (centres undefined) | -35.2% | -16.7% | 4.11µM* | 3.26µM* | i | -18.9%
Cc1ccc(C)c(NC(=O)CSc2nc(-c3ccccc3)cc(=O)[nH]2)c1 | -5.1% | -23.7% | -7.2% | -15.0% | . | .
CCOC(=O)CCc1c(C)c2ccc(OCc3cc([N+](=O)[O-])ccc3OC)cc2oc1=O | -3.1% | -3.8% | 23.1µM* | 25.9µM* | ? | -0.6%
Cc1ccc(Nc2cc(C(=O)NCCc3ccccc3)c3ccccc3n2)c(C)c1 | -8.4% | 2.7% | ? | ? | i | -5.0%
CCOCCN(C(=O)c1ccccc1Cl)c1ccccc1 | -19.9% | 8.2% | ? | 4.3% | i | -2.0%
COc1cc(CCC(=O)Nc2cccc(C(F)(F)F)c2)cc(OC)c1OC | 12.7% | -4.6% | 13µM* | ? | i | -11.6%
O=C(c1ccccc1)N1CCN(Cc2c[nH]c3ccccc23)CC1 | -22.1% | 1.9% | ? | ? | i | -9.7%
O=C(CC1N=C2c3ccccc3N=C(SCc3cccc(Cl)c3)N2C1=O)NC1CCCCC1 (centres undefined) | -29.8% | ? | 18.4µM* | 16.4µM* | . | .
Cc1c(Cl)cccc1NC(=S)N(C)CCC#N | 0.1% | 12.3% | 13.7% | -6.4% | i | -5.9%[11.3 µM]
Cc1ccc(S(=O)(=O)NCCc2cc3ccc(C)cc3[nH]c2=O)cc1 | -1.1% | 4.8% | -25.5% | -22.8% | i | 23.9%
CC(=O)Nc1nonc1-c1nnc(SCC(=O)Nc2ccc(C)cc2)n1-c1ccccc1 | -6.2% | 9.5% | ? | ? | ? | -17.5%
Cc1cc(C)cc(NC(=O)CCC(=O)N2CCSc3ccccc32)c1 | -0.6% | 11.2µM*! | 18.4µM* | ? | ? | -12.8%
OCC[C@@H]1C[C@H](O)[C@@H](O)[C@@]2(OCCc3ccccc32)O1 | -46.7% | -26.0% | -16.3% | -29.6% | i | -8.3%
COc1ccc(CCNc2nc(-c3cccnc3)cs2)cc1OC | -9.3% | -13.3% | ? | ? | i | -23.4%
Nc1nnc(-c2ccccc2)c(-c2ccccc2)n1 | 5.2% | -4.4% | ? | ? | i | -0.1%
